Reference: ChEMBL document CHEMBL3988442, “University of Dundee, Small-Polar-MMV Screening Library” (2021)
For some of these results: Entries with a potency or affinity are not part of this list.

Assays:
Design in all cases: scale not given: direction of the effect not stated beside the values
[1] = target: Protein translocase subunit SecA (Escherichia coli (strain K12)) (UniProt P10408); assay: Assay to Identify E. coli SecA ATPase Inhibitors; type: functional; settings: 30 µM
[2] = target: T1, Ubiquitin-activating enzyme e1, putative (Leishmania donovani (strain BPK282A1)) (UniProt E9BSI1); assay: Leishmania donovani Ubiquitin Activating Enzyme (LdE1); type: functional; settings: 30 µM
T1 sequence (whole entry): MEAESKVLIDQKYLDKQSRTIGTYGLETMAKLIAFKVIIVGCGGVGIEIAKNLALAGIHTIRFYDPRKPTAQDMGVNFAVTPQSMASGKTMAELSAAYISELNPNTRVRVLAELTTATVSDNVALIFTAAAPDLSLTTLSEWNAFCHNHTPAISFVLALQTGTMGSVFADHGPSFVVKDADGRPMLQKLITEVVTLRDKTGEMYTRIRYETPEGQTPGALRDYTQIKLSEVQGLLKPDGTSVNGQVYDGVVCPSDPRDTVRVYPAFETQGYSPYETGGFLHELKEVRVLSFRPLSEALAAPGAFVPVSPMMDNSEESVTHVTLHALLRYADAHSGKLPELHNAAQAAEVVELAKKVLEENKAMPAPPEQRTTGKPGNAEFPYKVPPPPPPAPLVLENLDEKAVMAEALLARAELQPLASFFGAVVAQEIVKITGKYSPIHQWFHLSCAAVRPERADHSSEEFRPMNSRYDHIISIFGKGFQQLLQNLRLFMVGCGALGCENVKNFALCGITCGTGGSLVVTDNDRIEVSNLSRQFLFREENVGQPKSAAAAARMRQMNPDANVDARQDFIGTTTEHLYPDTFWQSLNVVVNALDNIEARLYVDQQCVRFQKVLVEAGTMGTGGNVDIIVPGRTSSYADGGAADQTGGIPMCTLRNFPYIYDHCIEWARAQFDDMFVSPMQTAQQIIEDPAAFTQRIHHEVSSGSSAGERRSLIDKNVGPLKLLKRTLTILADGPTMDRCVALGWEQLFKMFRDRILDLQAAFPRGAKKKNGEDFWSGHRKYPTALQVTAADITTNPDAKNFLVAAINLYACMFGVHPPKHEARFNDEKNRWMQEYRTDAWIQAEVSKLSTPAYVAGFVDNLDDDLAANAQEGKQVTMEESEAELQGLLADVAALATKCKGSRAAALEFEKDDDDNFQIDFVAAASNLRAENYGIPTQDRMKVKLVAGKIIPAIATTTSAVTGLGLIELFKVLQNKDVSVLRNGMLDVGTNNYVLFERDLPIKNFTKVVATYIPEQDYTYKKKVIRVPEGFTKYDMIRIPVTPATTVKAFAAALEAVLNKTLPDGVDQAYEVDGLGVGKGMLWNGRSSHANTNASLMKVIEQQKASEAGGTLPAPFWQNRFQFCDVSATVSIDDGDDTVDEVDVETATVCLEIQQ

[3] = target: AMP-activated protein kinase, AMPK (Homo sapiens) (UniProt P54646+O43741+P54619+Q9UGJ0+Q9Y478+Q13131+Q9UGI9); assay: AMP-dependent Kinase enzyme assay. An in vitro enzyme assay that detects ADP turnover that is directly proportional to AMPK activity. This uses naive AMPK that is activated during the assay with MK-8722; type: functional; settings: 30 µM
[4] = target: Sialic acid-binding Ig-like lectin 9 (Homo sapiens) (UniProt Q9Y336); assay: Hs-Siglec9 ALPHAscreen SOP 20170721; settings: 10 µM
Trypanosoma cruzi = assay: Trypanosoma cruzi phosphomannomutase and mannose-1-phosphate guanylyltransferase assay; type: functional; settings: 10 µM
[5] = target: T2, Arginase-2, mitochondrial (Homo sapiens) (UniProt P78540); assay: in vitro enzyme assay to detect the production of urea directly proportional to the activity of Arginase II; type: functional; settings: 33.3 µM; note: in the data most compounds retested in dose-response had high values
T2 sequence (whole entry): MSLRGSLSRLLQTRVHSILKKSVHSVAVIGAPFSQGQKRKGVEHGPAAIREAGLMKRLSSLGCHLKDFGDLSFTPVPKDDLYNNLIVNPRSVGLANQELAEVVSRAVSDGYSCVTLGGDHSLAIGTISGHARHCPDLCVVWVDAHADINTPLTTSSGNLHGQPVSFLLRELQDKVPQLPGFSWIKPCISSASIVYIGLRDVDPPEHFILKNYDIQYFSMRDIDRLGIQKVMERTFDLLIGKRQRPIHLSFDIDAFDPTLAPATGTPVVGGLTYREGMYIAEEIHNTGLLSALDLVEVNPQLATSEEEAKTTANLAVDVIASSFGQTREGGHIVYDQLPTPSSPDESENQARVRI

[6] = target: T3, Proteasome subunit beta (Trypanosoma cruzi) (UniProt O96673); assay: Trypanosoma cruzi proteasome chymotrypsin-like activity (TcProtChymo) assay.; note: in the data most compounds retested in dose-response had high values; type: functional; settings: 9.37 µM
T3 sequence (whole entry): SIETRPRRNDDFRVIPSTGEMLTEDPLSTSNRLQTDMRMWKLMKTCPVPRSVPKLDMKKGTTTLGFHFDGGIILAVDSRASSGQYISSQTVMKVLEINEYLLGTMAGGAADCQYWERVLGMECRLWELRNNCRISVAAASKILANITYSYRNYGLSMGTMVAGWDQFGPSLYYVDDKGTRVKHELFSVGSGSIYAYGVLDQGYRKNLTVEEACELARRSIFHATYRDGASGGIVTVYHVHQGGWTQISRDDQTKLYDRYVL

Homo sapiens = organism: Homo sapiens; assay: To identify inhibition of the IFN signalling (Jak-Stat) pathway via expression of an eGFP reporter gene under the control of an IFN-stimulated response element (ISRE) containing MxA promoter.; type: functional; settings: 30 µM
[7] = target: T4, Tyrosyl-tRNA synthetase, putative (Trypanosoma cruzi (strain CL Brener)) (UniProt Q4DSP6); assay: Trypanosoma cruzi tyrosyl tRNA synthetase (TcYRS) _High Tyrosine SOP; type: functional; settings: 30 µM; note: in the data most compounds retested in dose-response had high values
T4 sequence (whole entry): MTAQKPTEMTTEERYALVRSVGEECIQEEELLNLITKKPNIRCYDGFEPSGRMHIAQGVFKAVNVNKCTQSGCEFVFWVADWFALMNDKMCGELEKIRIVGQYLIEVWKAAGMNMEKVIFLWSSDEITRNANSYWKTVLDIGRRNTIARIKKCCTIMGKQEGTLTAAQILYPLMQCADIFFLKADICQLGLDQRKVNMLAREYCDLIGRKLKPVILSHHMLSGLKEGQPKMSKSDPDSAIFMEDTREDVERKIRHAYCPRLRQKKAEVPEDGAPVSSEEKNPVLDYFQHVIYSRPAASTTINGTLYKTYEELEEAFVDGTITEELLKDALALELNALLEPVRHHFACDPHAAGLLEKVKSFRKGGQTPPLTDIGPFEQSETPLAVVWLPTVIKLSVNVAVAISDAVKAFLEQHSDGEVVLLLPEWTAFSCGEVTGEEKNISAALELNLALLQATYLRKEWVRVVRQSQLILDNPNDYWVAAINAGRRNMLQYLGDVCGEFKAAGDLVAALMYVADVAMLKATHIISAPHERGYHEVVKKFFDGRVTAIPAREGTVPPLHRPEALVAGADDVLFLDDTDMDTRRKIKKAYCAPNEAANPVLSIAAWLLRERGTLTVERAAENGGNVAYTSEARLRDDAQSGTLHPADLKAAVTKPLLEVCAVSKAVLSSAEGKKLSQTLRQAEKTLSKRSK

[8] = target: T4, Tyrosyl-tRNA synthetase, putative (Trypanosoma cruzi (strain CL Brener)); assay: Trypanosoma cruzi tyrosyl tRNA synthetase (TcYRS) SOP; type: functional; settings: 30 µM
[9] = target: Chromo domain-containing protein 1 (Saccharomyces cerevisiae (strain ATCC 204508 / S288c) (Baker's yeast)) (UniProt P32657); assay: ScCHD-1 Enzyme Inhibition Assay; type: functional; settings: 30 µM; note: in the data most compounds retested in dose-response had high values
Chromo domain-containing protein 1 (Saccharomyces cerevisiae (strain ATCC 204508 / S288c) (Baker's yeast)), sequence (P32657 whole entry, the tested form may be a part): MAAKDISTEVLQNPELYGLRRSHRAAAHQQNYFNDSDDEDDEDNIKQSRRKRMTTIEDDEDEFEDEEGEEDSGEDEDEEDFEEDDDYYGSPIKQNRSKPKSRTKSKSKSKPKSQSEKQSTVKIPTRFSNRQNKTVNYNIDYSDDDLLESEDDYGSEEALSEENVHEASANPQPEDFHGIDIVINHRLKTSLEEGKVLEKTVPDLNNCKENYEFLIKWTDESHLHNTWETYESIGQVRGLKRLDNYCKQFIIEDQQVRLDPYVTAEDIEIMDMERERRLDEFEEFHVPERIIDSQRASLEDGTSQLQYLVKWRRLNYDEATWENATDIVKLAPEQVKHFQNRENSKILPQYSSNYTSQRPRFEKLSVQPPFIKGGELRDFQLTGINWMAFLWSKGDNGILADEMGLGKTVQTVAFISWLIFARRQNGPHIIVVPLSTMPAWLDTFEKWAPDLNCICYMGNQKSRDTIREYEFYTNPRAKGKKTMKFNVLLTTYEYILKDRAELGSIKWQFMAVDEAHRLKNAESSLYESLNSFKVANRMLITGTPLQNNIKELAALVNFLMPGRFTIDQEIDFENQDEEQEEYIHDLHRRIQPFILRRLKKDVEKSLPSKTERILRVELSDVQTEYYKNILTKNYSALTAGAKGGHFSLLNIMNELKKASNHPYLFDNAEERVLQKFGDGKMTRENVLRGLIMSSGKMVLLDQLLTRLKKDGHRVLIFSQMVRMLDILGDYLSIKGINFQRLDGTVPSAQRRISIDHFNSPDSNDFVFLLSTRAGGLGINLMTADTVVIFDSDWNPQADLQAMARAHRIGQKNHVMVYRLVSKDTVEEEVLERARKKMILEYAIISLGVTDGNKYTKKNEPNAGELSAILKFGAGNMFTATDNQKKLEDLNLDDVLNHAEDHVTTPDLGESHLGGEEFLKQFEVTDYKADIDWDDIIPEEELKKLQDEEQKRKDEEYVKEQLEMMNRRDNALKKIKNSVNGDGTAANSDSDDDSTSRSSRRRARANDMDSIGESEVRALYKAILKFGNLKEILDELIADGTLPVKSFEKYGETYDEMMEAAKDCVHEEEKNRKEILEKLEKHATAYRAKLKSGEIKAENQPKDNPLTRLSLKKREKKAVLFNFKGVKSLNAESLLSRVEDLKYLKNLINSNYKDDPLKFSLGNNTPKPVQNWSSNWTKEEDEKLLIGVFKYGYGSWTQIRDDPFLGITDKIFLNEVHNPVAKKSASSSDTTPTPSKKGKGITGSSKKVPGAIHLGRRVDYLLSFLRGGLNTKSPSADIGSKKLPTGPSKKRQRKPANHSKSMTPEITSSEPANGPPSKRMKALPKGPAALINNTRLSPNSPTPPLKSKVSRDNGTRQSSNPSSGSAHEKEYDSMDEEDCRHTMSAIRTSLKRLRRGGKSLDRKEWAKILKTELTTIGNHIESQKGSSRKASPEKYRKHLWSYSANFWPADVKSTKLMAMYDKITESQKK

Protein translocase subunit SecA (Escherichia coli (strain K12)), sequence (P10408 whole entry): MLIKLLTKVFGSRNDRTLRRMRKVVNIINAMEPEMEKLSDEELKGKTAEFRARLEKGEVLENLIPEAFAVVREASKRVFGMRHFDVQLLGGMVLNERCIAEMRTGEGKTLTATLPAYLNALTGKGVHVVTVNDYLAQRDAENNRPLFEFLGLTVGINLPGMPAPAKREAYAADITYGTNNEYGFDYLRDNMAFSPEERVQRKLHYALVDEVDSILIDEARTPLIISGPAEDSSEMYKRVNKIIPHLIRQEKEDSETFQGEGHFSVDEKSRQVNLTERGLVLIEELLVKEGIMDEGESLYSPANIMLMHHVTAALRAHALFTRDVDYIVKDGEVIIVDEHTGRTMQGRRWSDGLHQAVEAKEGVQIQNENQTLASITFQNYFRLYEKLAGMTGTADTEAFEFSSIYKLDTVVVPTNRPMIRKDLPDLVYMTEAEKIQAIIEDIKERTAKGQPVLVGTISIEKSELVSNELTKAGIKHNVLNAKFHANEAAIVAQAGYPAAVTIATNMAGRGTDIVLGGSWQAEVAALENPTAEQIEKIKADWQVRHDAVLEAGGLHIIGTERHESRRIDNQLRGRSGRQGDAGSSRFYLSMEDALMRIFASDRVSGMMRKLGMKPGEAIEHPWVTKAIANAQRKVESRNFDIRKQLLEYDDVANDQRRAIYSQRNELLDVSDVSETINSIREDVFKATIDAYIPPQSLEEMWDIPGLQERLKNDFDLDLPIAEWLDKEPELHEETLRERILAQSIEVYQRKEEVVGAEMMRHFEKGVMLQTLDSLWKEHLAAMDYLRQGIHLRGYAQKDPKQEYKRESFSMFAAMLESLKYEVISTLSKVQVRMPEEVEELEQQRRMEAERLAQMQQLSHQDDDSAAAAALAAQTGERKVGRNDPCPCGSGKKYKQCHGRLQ
Sialic acid-binding Ig-like lectin 9 (Homo sapiens), sequence (Q9Y336 whole entry): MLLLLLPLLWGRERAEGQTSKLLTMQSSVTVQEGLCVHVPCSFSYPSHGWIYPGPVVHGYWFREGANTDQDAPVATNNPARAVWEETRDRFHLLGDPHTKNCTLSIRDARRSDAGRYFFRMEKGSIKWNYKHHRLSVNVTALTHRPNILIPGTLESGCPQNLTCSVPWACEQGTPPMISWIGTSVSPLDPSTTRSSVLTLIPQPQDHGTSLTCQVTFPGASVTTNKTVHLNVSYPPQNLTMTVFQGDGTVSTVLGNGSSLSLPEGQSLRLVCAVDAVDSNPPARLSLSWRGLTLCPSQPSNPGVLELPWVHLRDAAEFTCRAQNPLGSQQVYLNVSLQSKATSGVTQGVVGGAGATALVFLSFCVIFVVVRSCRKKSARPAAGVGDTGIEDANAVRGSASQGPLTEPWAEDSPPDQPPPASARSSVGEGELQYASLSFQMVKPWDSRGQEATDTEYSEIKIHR

Row | Compound | Percent Effect [1] | Percent Effect [2] | Percent Effect [3] | Percent Effect [4] | Percent Effect (Trypanosoma cruzi) | Percent Effect [5] | Percent Effect [6] | Percent Effect (Homo sapiens) | Percent Effect [7] | Percent Effect [8] | Percent Effect [9]
1 | Cc1ncc(CNCC2CCCN2c2cccnn2)s1 (stereo unspecified) | 0.235% | 8.86% | -1.3% | -1.84% | 3.79% | 5.38% | 15.9% | 22.7% | 9.38% | 12.7% | -17.8%
2 | CN(Cc1ccco1)C(=O)C1CSCN1C(=O)c1cccnc1 (stereo unspecified) | -3.86% | 0% | 0.482% | 1.7% | 0.467% | -3.96% | 4.65% | -7.95% | -0.493% | 1.24% | -0.736%
3 | O=C1COC2(COCCN(Cc3cccnc3)C2)CN1c1ccoc1 (stereo unspecified) | -0.625% | 5.2% | 2.84% | 0.684% | -10.6% | 7.1% | 4.87% | 8.52% | 0% | 1.28% | -1.12%
4 | Cc1nnc(NC(=O)NCc2ccc(N3CCN(C)CC3)nc2)s1 | -5% | 15.8% | -3.09% | -1.76% | -5.32% | -0.36% | 13.6% | 3.4% | 5.42% | 18.5% | -9.38%
5 | Cc1nnc(N2CC[C@H]3C[C@@H](C(=O)NC4CCCC4)O[C@H]3C2)s1 | -5.67% | 0% | 11.8% | -3.34% | -1.66% | 1.59% | 0.738% | 10.7% | -1.08% | 7.69% | 8.63%
6 | CCN1CCN(C(=O)CCc2c(C)noc2Cl)CC1 | -4.13% | 10.5% | -2.91% | -3.24% | -9.24% | 4.32% | 5.16% | -6.25% | 3.45% | 6.17% | -1.51%
7 | Cn1cc(N2CCC3(CCN(S(=O)(=O)C4CC4)C3)C2=O)cn1 (stereo unspecified) | -2.28% | -2.67% | 0.251% | 0.236% | 2.32% | -37.5% | 8.55% | 0.388% | 1.04% | 5% | -4.63%
8 | CCN1CCN(C(=O)C(C)N2CCN(Cc3nccn3C)CC2)CC1 (stereo unspecified) | -3.29% | 2.7% | -1.16% | 6.16% | 6.59% | -4.99% | 1.08% | -7.4% | 0.99% | 3.66% | 2.46%
9 | CC1=Nc2c(c(=O)[nH]n2C2CCOCC2)C(c2cccc(Br)c2)S1 (stereo unspecified) | -5.02% | 12% | -9.43% | -0.93% | 1.97% | 82.6% | 14.1% | 30.4% | 9.52% | 20.5% | -11.4%
10 | O=C(Cc1c[nH]c2ccccc12)N1CCN(C(=O)c2ccoc2)CC1 | -2.06% | 13.2% | 1.95% | -3.58% | 0.487% | 14.2% | 12.9% | 21.1% | 7.45% | 18.2% | -2.68%
11 | COc1ccc(CN2CCCCC2CNC(=O)OC(C)(C)C)cc1F (stereo unspecified) | -3.55% | 0% | -2.98% | 21.3% | -1.86% | -1.74% | 0.0858% | -23.7% | -2.15% | 1.24% | -2.09%
